The panel holds about 83,000 compounds, 20% with a hit somewhere; the sample as a whole holds those more often.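 Percent growth is the endpoint: 0 to 100 indicates growth inhibition (40 means 60% inhibition), 0 means no net growth, and negative values indicate cell death.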 Unmarked numbers belong to inactive results. Active and inactive are the calls of the source. The calls were made as follows: active = growth percent below 10; inactive = the rest.
Each compound was assayed on K-562 leukemia (assay: NCI-60 one-dose screen, 48 h (100 = growth as untreated, 0 = no growth, -100 = all killed)). Settings: 10 µM unless noted.

SMILES	growth
COc1cc2cc(C(=O)N3C[C@@H](CCl)c4c3cc(OC(=O)N(CCC(=O)N3CCN(C)CC3)C3CCCCC3)c3ccccc43)[nH]c2c(OC)c1OC	-20.6% (active)
Clc1ccc(Nc2nnc(-c3c[nH]c4ccccc34)o2)cc1	32%
Cc1ccc(S(=O)(=O)N(CCn2ccnc2[N+](=O)[O-])CCn2ccnc2[N+](=O)[O-])cc1	95.7%
O=C(N/N=C/c1ccsc1)c1[nH]c2ccc(Br)cc2c1-c1ccccc1	4.77% (active)
Cc1ccc2nc(NC(=O)Nc3cccc(Cl)c3)sc2c1	90.3%
N/C(=N\c1nc2ccc([N+](=O)[O-])cc2s1)NC(=O)Nc1ccccc1Cl	13%
COc1ccc(/C=C/C(=O)c2ccc(S(=O)(=O)NCCNc3nc(N(C)C)nc(N4CCOCC4)n3)cc2)cc1	35.9%
O=C(NN1C(=O)/C(=C/C=C/c2ccc([N+](=O)[O-])o2)SC1=S)c1ccncc1	3.03% (active)
Nc1nnc(CS(=O)(=O)c2ccccc2)s1	98.9%
CS(=O)(=O)c1ccc(-n2nc(C(=O)NCc3ccccc3)cc2-c2ccc(Cl)cc2)cc1	49.4%
Cc1cccc(NCC(=O)N2CCN(c3ncnc4c3cnn4-c3ccccc3)CC2)c1	43.8%
CCCCCCCOc1ccc(S(=O)(=O)Nc2ccc(C)c(F)c2C(=O)O)cc1	88.4%
O=C(NNC(=O)c1ccc(OCc2nc3ccc(Cl)cc3[nH]2)cc1)Nc1ccc(Cl)c(C(F)(F)F)c1	39.1%
OC(c1ccccc1)(c1ccccc1)C1CCN(c2ccc3nnc(Cl)n3n2)CC1	10.7%
CCOC(=O)c1ccc(NC(=S)NC(=O)c2cccc(NC(=O)c3ccc(C)cc3)c2)cc1	76.3%
COC(=O)c1cccc(Oc2ccc(NC(=O)Nc3cc(C(F)(F)F)ccc3F)cc2)c1	59.5%
CCCn1c(NC(=O)c2cccc(C(N)=O)c2)nc2cc(CN3CCCCC3)ccc21	72.3%
COC(=O)c1c(C(=O)OC)c2c3ccccc3c3ccccc3n2c1C(=O)C(F)(F)F	97.2%
CCOc1ccccc1[C@H]1C(C(=O)c2ccc(Cl)cc2)C2(N[C@@H]1c1ccccc1)C(=O)Nc1ccccc12 (stereo partly drawn)	0.16% (active)

SMILES	growth
COc1ccc(N=Nc2c(N)nn3c(N)c(C#N)c(-c4ccccc4)nc23)cc1	71.8%
O=C(Nc1ccc(S(=O)(=O)N2CCCCC2)cc1)C(Cl)Cl	111%
O=C1Nc2ccccc2/C1=C/C(=O)c1cc2ccccc2oc1=O	14.5%
C/C(=N\Nc1ccc(C(=O)O)cc1)c1cnn(-c2cc(=O)[nH]c3ccc(C)cc23)c1C	101%
CN(C)c1nc(NCCNS(=O)(=O)c2ccc(C(=O)/C=C/c3ccccc3)cc2)nc(N2CCOCC2)n1	-15.4% (active)
COc1cc(CNC(=O)C[C@H](C)CCC=C(C)C)ccc1OCc1cn(-c2ccc(Br)cc2)nn1	66.3%
COc1ccc(-n2c(NC(=O)N3CCN(C)CC3)c(C#N)c3ccccc32)cc1	58.6%
O=C1CCC(N2C(=O)c3cccc(NCCCCCC(=O)N4CCN(c5ccc6nc7c(nc6c5C(F)(F)F)C(=O)c5ncccc5C7=O)CC4)c3C2=O)C(=O)N1 (stereo not drawn)	-0.95% (active)
O=C(CSc1nc2sc3c(c2c(=O)n1-c1ccc(Cl)cc1)CCCC3)NNC(=O)c1ccc(Br)cc1	55.5%
COc1ccc2[nH]c(O)c(N=NC(=O)c3ccc4nc(-c5ccc(Cl)cc5)[nH]c4c3)c2c1	41.8%
COc1cc(/C=N/NC(=O)c2ccc(OCc3nc4ccc(C)cc4[nH]3)cc2)cc(OC)c1OC	17.7%
CC(C)(C)C(=O)C1CC(C#N)=C2C=Cc3c(ccc4ccccc34)N21 (stereo not drawn)	85.4%
COc1cc(NC(=O)C(C)C)ccc1C(=O)NC(=S)Nc1ccc(S(N)(=O)=O)cc1	108%
COc1c2c(c(Br)c3c1C(CCc1ccccc1)N(C)CC3)OCO2 (stereo not drawn)	28.1%
COc1ccc(CCC2NCCc3c(Br)c4c(c(OC)c32)OCO4)cc1 (stereo not drawn)	6.12% (active)
O=CNc1ccc(-n2cnc3cc(-c4ccc(O)cc4)ccc32)cc1	64.7%
N#CCc1nnc(NC(=O)c2ccc(-n3c(=O)[nH]c4ccccc4c3=O)cc2)s1	101%
FC(F)(F)c1cc2c(Cl)ncnc2n1CCN1CCOCC1	0.361% (active)
Nc1cc(-c2c[nH]c3ccc(Br)cc23)nc2cc(-c3c[nH]c4ccccc34)nn12	6.16% (active)
